Assay outcomes from PubChem BioAssay.
MCF10A rereplic: inducers of DNA re-replication in MCF 10A breast cells. MCF 10A DNA re-replication, Hoechst nuclear intensity, 48 h. Potency, µM (top dose mostly 46.1 µM), for inactives: at the top dose activity, positive = re-replication, usual class: activators. 350,000 compounds, 2.9% hits; also: potency is read from the fitted curve at half-maximal effect; % of control where 0% means no effect; nearly all actives have a fitted effect of over 50% in size
SW480 rereplic: inducers of DNA re-replication in SW480 colon cancer cells; Potency, µM (highest dose often 46.1 µM), inactives show top-dose re-replication activation, hits mostly activators; 340,000 compounds, 1.8% hits; SW480 DNA re-replication, Hoechst DNA content imaging, 48 h; also: potency is read from the fitted curve at half-maximal effect; % of control where 0% means no effect; nearly all actives have a fitted effect of over 55% in size
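DNA re-replication was detected as more nuclei of elevated Hoechst intensity after 48 hr exposure to compound (23 nL pinned per well of 250 cells).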
KB-V1 MDR tox: KB-V1 MDR subline cytotoxicity. 400,000 compounds, 3.4% hits. KB-V1 MDR cells viability, CellTiter-Glo, 72 h. Potency, µM (highest dose often 46.1 µM), most hits filed as cytotoxic; also: potency is read from the fitted curve at half-maximal effect; % is scaled to controls: 0 for no effect and ±100 for the full control effect; nearly all actives have a fitted effect of over 60% in size
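Following 72 h at 37 degrees C with compound, KB-V1 cell viability was read by CellTiter-Glo luminescence, medium being phenol-red-free DMEM plus 10% FBS; concentration-response parameters came from normalized, curve-fitted qHTS data.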
hERG WT inh: inhibitors of human wildtype KCNH2 potassium channel | Q12809 | U2OS, BacMam KCNH2, thallium flux FluxOr; stronger effect = lower value | activity change, % at 1.84 µM | 340,000 compounds, 0.37% hits;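 active = maximum activity change below -70%; inconclusive = maximum activity change between -70% and -50%; inactive = maximum activity change above -50%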; also: % is scaled to controls: 0 for no effect and ±100 for the full control effect
Target sequence (Q12809 whole entry, looked up): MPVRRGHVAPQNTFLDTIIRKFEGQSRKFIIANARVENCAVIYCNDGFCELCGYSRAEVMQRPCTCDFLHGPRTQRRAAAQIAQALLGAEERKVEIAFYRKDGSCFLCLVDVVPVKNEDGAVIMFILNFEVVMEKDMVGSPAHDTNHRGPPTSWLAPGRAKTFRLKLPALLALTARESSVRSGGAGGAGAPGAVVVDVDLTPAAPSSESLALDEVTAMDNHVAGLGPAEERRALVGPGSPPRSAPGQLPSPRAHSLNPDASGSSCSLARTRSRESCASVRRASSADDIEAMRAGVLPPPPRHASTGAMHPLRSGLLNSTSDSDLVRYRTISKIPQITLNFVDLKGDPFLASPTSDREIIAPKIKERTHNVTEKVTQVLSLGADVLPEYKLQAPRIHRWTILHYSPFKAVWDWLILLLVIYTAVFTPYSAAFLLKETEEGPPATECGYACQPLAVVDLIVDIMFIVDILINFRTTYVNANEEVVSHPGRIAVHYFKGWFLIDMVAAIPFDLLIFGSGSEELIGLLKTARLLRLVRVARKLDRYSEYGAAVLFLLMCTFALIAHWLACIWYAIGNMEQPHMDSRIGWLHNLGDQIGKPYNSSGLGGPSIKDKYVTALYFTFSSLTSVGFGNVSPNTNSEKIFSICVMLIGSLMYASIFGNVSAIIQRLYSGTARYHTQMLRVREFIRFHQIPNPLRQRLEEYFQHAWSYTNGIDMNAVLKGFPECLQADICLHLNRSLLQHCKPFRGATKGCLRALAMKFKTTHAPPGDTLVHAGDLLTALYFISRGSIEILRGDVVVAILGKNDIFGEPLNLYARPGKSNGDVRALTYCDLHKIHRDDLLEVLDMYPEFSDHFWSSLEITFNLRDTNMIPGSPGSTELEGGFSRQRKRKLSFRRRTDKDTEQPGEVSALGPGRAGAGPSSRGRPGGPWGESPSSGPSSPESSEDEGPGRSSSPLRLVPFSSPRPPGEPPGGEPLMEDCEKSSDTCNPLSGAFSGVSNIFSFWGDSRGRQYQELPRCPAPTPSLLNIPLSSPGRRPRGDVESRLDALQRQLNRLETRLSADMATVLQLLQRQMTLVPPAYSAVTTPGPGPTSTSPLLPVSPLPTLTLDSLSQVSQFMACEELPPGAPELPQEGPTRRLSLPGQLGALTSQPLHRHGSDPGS
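U2OS cells were transduced with wild-type KCNH2 virus (2.03 x 10^8 / mL) for 4 h at room temperature, then cultured overnight at 37 C. Thallium flux was read with FluxOr dye. Rate constants were normalized to DMSO controls.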
KCNH2 3.1 block: inhibitors of human KCNH2 3.1 potassium channel isoform. AID 720553. U2OS KCNH2 3.1, thallium flux FluxOr; stronger effect = lower value. 340,000 compounds, 0.95% hits. activity change, % (tested at about 1.8 µM);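 active = maximum activity change below -70%; inconclusive = maximum activity change from -70% to -50%; inactive = maximum activity change above -50%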;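 also: thallium influx rate constant from kinetic fluorescence after stimulation buffer; % is scaled to controls: 0 for no effect and ±100 for the full control effect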
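Channel expression came from 3.1 mutant virus (1.77 x 10^8 /mL) applied to suspended U2OS cells for 4 h. Flux was tracked with FluxOr dye plus Red40 quencher, and kinetic rate constants normalized to controls.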
KB-3-1 cytotox: kills parental KB-3-1 adenocarcinoma cells | AID 1347075 | Potency, µM (titrated, usually from 46.1 µM), most hits filed as cytotoxic | KB-3-1 viability, CellTiter-Glo ATP luminescence, 72 h | 400,000 compounds, 1.4% hits; also: potency is read from the fitted curve at half-maximal effect; % is scaled to controls: 0 for no effect and ±100 for the full control effect; nearly all actives have a fitted effect of over 60% in size
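Cytotoxicity measured as CellTiter-Glo luminescence after 72 h at 37 C. Compound titrations were pinned onto drug-naive KB-3-1 parental adenocarcinoma cells grown in DMEM with 10% FBS, and normalized data fitted to concentration-response curves.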
An asterisk follows results filed as active; i = inactive; ? = inconclusive; · = no result given; [ ] = another dose, or the depositor's remark. Rows were chosen to be rich in hits. Some 7.6% of all compounds tested hit in one or more screens of this group. Unless noted, calls follow the shape of the dose curve; as a rule, active = well fitted curve in the direction sought with a large enough effect; inconclusive = small, poorly fitted or top-dose-only effect, or another doubt; inactive = no such curve, though single readings can be large; an effect the other way counts as inactive or inconclusive.

SMILES	MCF10A rereplic	SW480 rereplic	KB-V1 MDR tox	hERG WT inh	KCNH2 3.1 block	KB-3-1 cytotox
O=C(CSc1nc2ccccc2[nH]1)N1c2ccccc2Sc2ccccc21	-2%	9%	12µM*	-13	-15	i
CCCSc1nnc(NC(=O)Nc2ccc(F)cc2)s1	?	5%	?	-7	2	26µM*
OCC(O)C(O)C(O)c1cnn(-c2ccccc2)n1 (stereo not given)	2%	-1%	i	3	-3	i
COc1ccc(N2CC(C(=O)Nc3ccncc3)CC2=O)cc1 (stereo not given)	-12%	-27%	i	-5	-2	i
C=CCOc1ccc(C(=O)/C=C2/C(=O)Nc3ccccc32)cc1	?	?	i	0	-7	i
COc1cccc(-c2ccc(NC(=O)C3CCCN(CCCn4nc(C)cc4C)C3)cc2)c1 (stereo not given)	?	21µM*	i	1	-74*	?
CCn1nc(C(=O)N2CCN(Cc3nc4ccccc4s3)CC2)c2ccccc2c1=O	?	-18%	?	9	-2	?
O=C(CN1CCN(c2ccccc2Cl)CC1)NC1CCCc2ccccc21 (stereo not given)	12%	?	9.2µM*	-4	0	?
CCOC(=O)/C=c1/s/c(=C\c2c(OC)ccc3ccccc23)c(=O)n1CC(=O)NCC1CCCO1 (stereo not given)	?	15µM*	4.6µM*	4	-25	?
CCCOc1cccc(C(=O)Nc2ccc(Br)cc2F)c1	6%	9%	i	19	14	i
COc1ccc(CNC(=O)CNC(c2ccccc2)c2ccccc2)cc1OC	20%	-3%	8.2µM*	-6	2	i
Cc1cc(-n2c(C)cc(C(=O)CSc3nnnn3-c3ccc(Cl)cc3)c2C)no1	6.5µM*	-13%	i	7	-8	i
O=C(CCCC(=O)N1CCN(c2ccc([N+](=O)[O-])cc2)CC1)c1ccccc1	3%	-20%	?	-88*	-95*	i
c1ccc2sc(C3CCN(Cc4nnnn4Cc4ccc5c(c4)OCO5)CC3)nc2c1	?	4%	16µM*	37	-3	23µM*
CCn1c(SCC(O)c2ccccc2)nnc1-c1ccccc1 (stereo not given)	15%	0%	i	-18	24	i
COc1ccc(S(=O)(=O)N2CCN(C(=O)NC3CCCCC3)CC2)cc1OC	4%	1%	16µM*	-26	6	i
CN(Cc1ccccc1)S(=O)(=O)c1ccc(Cl)c(C(=O)NCc2ccc3c(c2)OCO3)c1	-2%	-100%	12µM*	3	-19	i
CS(=O)(=O)c1ncc(Cl)c(C(=O)Nc2ccc3ccccc3c2)n1	?	1.2µM*	i	3	-48	i
CCNc1c(NS(=O)(=O)c2ccc([N+](=O)[O-])cc2)c(=O)oc2ccccc12	?	-1%	i	1	-12	i
O=C(CN1CCN(S(=O)(=O)N2CCCCCC2)CC1)Nc1ccc(Br)cc1	0%	-6%	i	-101*	?	i
COc1ccc(NC(=O)C2CCCN2C(=O)NC2CCCCC2)cc1OC (stereo not given)	-1%	-3%	i	3	3	i
Cc1ccc2c(c1)[nH]c1c(=O)n(Cc3ccco3)cnc12	?	?	i	-3	11	i
O=C(NCCCCc1ccccc1)C1CC(c2cc(C(F)(F)F)cc(C(F)(F)F)c2)=NO1 (stereo not given)	?	-1%	i	1	-14	i
O=C(CSc1nnc(-c2cccnc2)n1-c1ccccc1)N1CCN(c2ccc(F)cc2)CC1	-29%	-3%[9.22 µM]	?	24	7	i
CCc1cccc(C)c1NC(=O)CSc1nnc(CCCOc2ccc(Cl)cc2Cl)n1C	25%	-15%	4.6µM*	4	-11	18µM*
SMILES	MCF10A rereplic	SW480 rereplic	KB-V1 MDR tox	hERG WT inh	KCNH2 3.1 block	KB-3-1 cytotox
CCN(CC)CCNc1ccc(C)c2sc3ccc(O)cc3c(=O)c12	5%	?	4.6µM*	19	-23	?
CCOC(=O)c1csc(NC(=O)CC2CCCC2)n1	1%	-2%	?	-3	-1	i
Cc1nc2c(=O)[nH]c(=S)[nH]c2[nH]c1=O	-2%	1%	i	-5	6	i
Cc1ccc(NC(=O)c2cc([N+](=O)[O-])ccc2NCc2cccnc2)cc1Cl	6%	11%	i	-24	-25	i
Cc1ccc(C)c(Cn2nnc(C(=O)NCc3ccc(Cl)cc3Cl)c2N)c1	·	·	i	·	·	i
CC(=O)Nc1cc(Br)ccc1O	0.73µM*	-11%	i	7	-1	i
COc1ccc(C(CC(=O)O)N2C(=O)CCC2=O)cc1 (stereo not given)	-1%	5%	i	-4	2	i
CCOC(=O)[C@H](CCc1ccccc1)N[C@@H](C)C(=O)N1Cc2ccccc2C[C@H]1C(=O)O	0.12µM*	0%	i	3	10	i
Cc1[nH]c2ccccc2c1/C=C/c1ccnc2ccccc12	·	·	7.3µM*	·	·	8.2µM*
COc1ccc(CNS(=O)(=O)c2ccc(N3CCCCS3(=O)=O)cc2)cc1	·	·	?	·	·	16µM*
COc1cccc(/C=C2/Sc3ccc(C(=O)NCCN4CCCCCC4)cc3NC2=O)c1	21µM*	?	i	-8	?	i
CCN(CC(=O)Nc1c(F)cccc1F)C(=O)c1cc(C)nc2ccccc12	3%	-4%	i	-72*	5	i
COc1ccc(NC(=O)CSc2nncn3c2cc2occc23)c(OC)c1	·	·	i	·	·	i
CCc1oc2ccccc2c1C(=O)c1cc(I)c(O)c(I)c1	3.8µM*	8%	·	·	·	·
O=C(CCCN1CCC(NC(=O)c2ccccc2)CC1)c1ccc(Cl)cc1	1%	-39%	i	-4	-106*	i
CCOc1ccccc1C(=O)Nc1cc(OC)ccc1OC	9%	1%	15µM*	-2	-14	i
O=c1c2c3c(sc2nnn1Cc1ccc(F)cc1)CCCC3	·	·	i	·	·	i
CCCCCc1ccc(-c2nnc(N)s2)cc1	?	-9%	?	1	-2	i
COc1ccc(S(=O)(=O)Nc2ccc(Cl)cn2)c(C)c1C	-2%	-2%	23µM*	-4	8	i
Cc1cc2cc(C)c(NCCNC(=O)c3cccs3)nc2cc1C	-1%	-8%	?	10	-8	i
O=C(O)COCC(=O)Nc1ccc(OCCc2ccccc2)cc1	2%	-9%	i	2	8	i
O=C1c2ccccc2-c2onc3ccc(Oc4ccccc4)c1c23	?	9%	23µM*	-5	-16	?
